In the supplement of paper PMC10849652:
The full data set covers some 8,800 targets. This sample favours those with a hit. About 0.5% of all pairs of compound and target were hits.

Legend:
Assay in all cases: log2 fold change, soluble protein after heating vs DMSO (PISA); higher = thermal stabilisation; K562 lysate, 10 uM; active = over 0.2 and 3.5 SD of the protein, either way, in both replicates (recomputed)
[1] = compound: C1=CC=C(C=C1)[C@H](COC2=CC3=C(C=C2)NC(=O)N3)NC(=O)C4=CC=CN(C4=O)CC5=CC(=C(C=C5)F)F
Summary of the method: (§1)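 Values give the log-two fold change in thermal stability against solvent controls, from duplicates. Crude K562 extract at 1 mg/mL protein, made by dounce homogenisation in PBS pH 7.4 with 1 mM MgCl2, was treated with 10 μM compound for 30 min. After 3 min heating across 48°C-58°C, aliquots were pooled, adjusted to 0.5% NP-40 at 4°C and centrifuged at 21,000xg for 90 min. The supernatant was measured by TMTpro 16plex LC-MS/MS with channel sums equalised.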

[2] = compound: CC1=C(SC2=C1C(=N[C@H](C3=NN=C(N32)C)CC(=O)N)C4=CC=C(C=C4)Cl)C
Summary of the method: as §1

[3] = compound: CC1=C2C(=CC=C1)N=C(N(C2=O)C3=CC=CC=C3C)CN4C=NC5=C(N=CN=C54)N
Summary of the method: as §1

[4] = compound: Cc1sc2c(c1C)C(c1ccc(Cl)cc1)=N[C@@H](CC(=O)OC(C)(C)C)c1nnc(C)n1-2
Summary of the method: as §1

[5] = compound: c1ccc([C@@H]2C[C@H]2NC2CCNCC2)cc1
Summary of the method: as §1

Measured: log2 fold change

DGCR8 (UniProt Q8WYQ5)
inactive: [1] -0.05 | [2] 0.063 | [3] 0.004 | [4] 0.029 | [5] 0.017

CLUH (UniProt O75153)
inactive: [1] 0.03 | [2] 0.008 | [3] 0.021 | [4] -0.02 | [5] -0.058

DOCK10 (UniProt Q96BY6)
UniProt Q96BY6, sequence (Q96BY6 whole entry, looked up): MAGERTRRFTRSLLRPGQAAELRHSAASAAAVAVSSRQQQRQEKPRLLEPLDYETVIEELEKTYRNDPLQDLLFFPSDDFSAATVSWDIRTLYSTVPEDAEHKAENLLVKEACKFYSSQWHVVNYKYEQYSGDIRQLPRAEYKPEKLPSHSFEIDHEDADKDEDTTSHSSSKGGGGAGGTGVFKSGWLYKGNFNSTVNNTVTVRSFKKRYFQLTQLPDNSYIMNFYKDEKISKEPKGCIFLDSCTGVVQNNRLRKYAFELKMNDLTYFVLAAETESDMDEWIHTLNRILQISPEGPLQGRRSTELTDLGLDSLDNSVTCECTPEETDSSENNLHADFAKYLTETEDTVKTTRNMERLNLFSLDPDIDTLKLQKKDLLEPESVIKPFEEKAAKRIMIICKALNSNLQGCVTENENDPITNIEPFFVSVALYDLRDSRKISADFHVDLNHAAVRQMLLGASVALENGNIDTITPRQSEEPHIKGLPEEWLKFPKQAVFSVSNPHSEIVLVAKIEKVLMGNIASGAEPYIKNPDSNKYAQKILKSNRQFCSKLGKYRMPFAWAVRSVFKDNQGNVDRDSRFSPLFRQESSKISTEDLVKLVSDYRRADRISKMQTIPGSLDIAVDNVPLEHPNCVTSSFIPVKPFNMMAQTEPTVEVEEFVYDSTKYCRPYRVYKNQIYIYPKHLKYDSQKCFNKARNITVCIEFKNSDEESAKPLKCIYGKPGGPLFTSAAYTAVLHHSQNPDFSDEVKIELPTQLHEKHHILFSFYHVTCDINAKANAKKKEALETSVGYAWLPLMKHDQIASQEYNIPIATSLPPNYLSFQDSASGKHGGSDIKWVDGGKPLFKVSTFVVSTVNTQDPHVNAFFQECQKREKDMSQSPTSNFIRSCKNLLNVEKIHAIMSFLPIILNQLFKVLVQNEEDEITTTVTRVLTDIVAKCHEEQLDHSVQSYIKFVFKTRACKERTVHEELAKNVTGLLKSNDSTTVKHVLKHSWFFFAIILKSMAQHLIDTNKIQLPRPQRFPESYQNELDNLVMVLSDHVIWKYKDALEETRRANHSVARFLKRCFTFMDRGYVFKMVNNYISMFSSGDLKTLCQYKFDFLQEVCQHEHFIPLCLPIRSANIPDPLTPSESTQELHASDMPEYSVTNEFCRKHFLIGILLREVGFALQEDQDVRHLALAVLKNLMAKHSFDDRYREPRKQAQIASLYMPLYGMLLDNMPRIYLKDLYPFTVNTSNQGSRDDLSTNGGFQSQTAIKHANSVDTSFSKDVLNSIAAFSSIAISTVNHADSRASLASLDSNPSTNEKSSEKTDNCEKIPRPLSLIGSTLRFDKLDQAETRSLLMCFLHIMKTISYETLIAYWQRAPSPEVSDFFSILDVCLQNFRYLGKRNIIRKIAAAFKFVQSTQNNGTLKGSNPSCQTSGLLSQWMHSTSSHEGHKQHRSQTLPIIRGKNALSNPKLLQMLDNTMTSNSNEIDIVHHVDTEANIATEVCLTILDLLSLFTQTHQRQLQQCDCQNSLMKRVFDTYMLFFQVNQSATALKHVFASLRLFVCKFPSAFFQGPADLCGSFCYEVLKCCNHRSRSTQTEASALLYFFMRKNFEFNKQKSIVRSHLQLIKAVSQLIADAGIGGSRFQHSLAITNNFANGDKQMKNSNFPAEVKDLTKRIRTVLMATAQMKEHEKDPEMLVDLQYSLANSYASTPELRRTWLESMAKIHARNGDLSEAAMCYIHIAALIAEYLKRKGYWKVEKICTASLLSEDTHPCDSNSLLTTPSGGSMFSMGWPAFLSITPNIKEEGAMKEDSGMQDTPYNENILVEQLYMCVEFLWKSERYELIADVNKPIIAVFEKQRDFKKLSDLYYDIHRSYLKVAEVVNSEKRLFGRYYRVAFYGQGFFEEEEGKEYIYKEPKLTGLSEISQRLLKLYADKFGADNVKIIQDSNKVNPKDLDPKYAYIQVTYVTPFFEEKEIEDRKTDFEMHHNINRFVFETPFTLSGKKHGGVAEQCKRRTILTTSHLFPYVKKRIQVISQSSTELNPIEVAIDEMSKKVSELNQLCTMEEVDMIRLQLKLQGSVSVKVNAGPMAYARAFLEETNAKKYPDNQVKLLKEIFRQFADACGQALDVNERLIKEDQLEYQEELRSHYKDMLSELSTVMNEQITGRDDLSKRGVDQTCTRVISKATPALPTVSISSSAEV
inactive: [1] 0.053 | [2] -0.018 | [3] 0.062 | [4] -0.109 | [5] -0.491

DAZAP1 (UniProt Q96EP5)
inactive: [1] 0.011 | [2] -0.046 | [3] 0.005 | [4] 0.088 | [5] -0.086

CSTB (UniProt P04080)
UniProt P04080, sequence (P04080 whole entry, looked up): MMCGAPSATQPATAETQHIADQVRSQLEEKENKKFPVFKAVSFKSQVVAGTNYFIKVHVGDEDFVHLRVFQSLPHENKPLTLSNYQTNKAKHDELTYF
inactive: [1] -0.031 | [2] -0.018 | [3] -0.032 | [4] -0.071 | [5] -0.146

CMTM3 (UniProt Q96MX0)
inactive: [1] 0.058 | [2] -0.097 | [3] -0.018 | [4] 0.015 | [5] -0.024

DEF6 (UniProt Q9H4E7)
inactive: [1] -0.061 | [2] -0.05 | [3] -0.027 | [4] 0.036 | [5] -0.037

DDA1 (UniProt Q9BW61)
inactive: [1] 0.073 | [2] 0.024 | [3] -0.016 | [4] -0.003 | [5] 0.029

CUL1 (UniProt Q13616)
inactive: [1] 0.017 | [2] -0.027 | [3] -0.007 | [4] 0.016 | [5] -0.001

DHRS11 (UniProt Q6UWP2)
UniProt Q6UWP2, sequence (Q6UWP2 whole entry, looked up): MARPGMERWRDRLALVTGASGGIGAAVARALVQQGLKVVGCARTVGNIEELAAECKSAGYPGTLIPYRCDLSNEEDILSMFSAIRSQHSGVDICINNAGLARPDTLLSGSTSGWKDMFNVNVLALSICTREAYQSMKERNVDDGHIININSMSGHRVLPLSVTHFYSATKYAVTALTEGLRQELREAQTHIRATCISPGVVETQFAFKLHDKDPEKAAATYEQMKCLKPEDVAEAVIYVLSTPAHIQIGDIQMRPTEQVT
inactive: [1] -0.004 | [2] 0.012 | [3] 0.018 | [4] 0.013 | [5] 0.014

DENND6A (UniProt Q8IWF6)
UniProt Q8IWF6, sequence (Q8IWF6 whole entry, looked up): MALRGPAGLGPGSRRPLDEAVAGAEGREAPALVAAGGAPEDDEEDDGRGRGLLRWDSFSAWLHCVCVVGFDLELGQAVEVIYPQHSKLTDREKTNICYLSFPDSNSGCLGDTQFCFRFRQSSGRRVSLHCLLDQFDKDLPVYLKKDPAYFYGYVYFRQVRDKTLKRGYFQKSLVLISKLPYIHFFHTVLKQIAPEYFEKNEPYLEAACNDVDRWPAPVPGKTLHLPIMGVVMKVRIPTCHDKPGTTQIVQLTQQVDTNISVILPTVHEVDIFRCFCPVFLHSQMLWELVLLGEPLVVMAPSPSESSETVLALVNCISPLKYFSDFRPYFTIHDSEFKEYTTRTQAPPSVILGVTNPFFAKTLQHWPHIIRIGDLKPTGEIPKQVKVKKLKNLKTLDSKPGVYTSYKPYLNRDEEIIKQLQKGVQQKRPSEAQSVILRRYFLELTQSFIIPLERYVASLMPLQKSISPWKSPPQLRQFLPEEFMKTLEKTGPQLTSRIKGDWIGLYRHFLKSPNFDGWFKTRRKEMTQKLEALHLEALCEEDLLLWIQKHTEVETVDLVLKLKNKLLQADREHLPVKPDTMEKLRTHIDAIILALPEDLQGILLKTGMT
inactive: [1] -0.101 | [2] -0.008 | [3] -0.026 | [4] 0.039 | [5] 0.023

CUEDC2 (UniProt Q9H467)
inactive: [1] 0.074 | [2] 0.019 | [3] -0.017 | [4] 0.013 | [5] 0.11

CSNK1A1 (UniProt P48729)
inactive: [1] -0.027 | [2] 0.007 | [3] -0.033 | [4] 0.025 | [5] -0.044

DHRS1 (UniProt Q96LJ7)
inactive: [1] 0.15 | [2] -0.103 | [3] -0.015 | [4] 0.029 | [5] -0.107

CIP2A (UniProt Q8TCG1)
inactive: [1] -0.03 | [2] -0.002 | [3] -0.008 | [4] -0.021 | [5] 0.018

CLP1 (UniProt Q92989)
UniProt Q92989, sequence (Q92989 whole entry, looked up): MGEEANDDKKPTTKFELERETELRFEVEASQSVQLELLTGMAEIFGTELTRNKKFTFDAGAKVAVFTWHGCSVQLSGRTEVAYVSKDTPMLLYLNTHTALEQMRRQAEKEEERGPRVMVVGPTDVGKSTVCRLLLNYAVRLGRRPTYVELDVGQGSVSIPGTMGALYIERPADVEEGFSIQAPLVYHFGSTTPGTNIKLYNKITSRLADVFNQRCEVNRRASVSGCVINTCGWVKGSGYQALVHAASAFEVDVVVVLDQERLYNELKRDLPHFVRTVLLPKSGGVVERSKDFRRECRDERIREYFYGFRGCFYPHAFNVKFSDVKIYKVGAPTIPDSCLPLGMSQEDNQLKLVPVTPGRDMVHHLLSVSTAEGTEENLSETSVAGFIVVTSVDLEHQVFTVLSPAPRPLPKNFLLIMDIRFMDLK
inactive: [1] -0.023 | [2] -0.002 | [3] -0.023 | [4] 0.026 | [5] -0.1

CNDP2 (UniProt Q96KP4)
inactive: [1] 0.017 | [2] 0.017 | [3] -0.022 | [4] -0.006 | [5] -0.145

CLIC2 (UniProt O15247)
inactive: [1] -0.022 | [2] 0.033 | [3] 0 | [4] 0.017 | [5] 0.029

DNAJC5 (UniProt Q9H3Z4)
UniProt Q9H3Z4, sequence (Q9H3Z4 whole entry, looked up): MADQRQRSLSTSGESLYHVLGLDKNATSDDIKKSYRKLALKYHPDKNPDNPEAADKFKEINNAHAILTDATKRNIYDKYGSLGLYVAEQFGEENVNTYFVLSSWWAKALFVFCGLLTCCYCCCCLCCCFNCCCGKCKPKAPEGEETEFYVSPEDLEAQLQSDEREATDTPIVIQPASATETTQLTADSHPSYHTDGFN
inactive: [1] 0.032 | [2] -0.015 | [3] -0.034 | [4] 0.009 | [5] -0.308

DLGAP5 (UniProt Q15398)
inactive: [1] 0.029 | [2] -0.006 | [3] 0.009 | [4] -0.036 | [5] -0.015

CORO1A (UniProt P31146)
inactive: [1] -0.024 | [2] 0.021 | [3] 0.004 | [4] 0.078 | [5] -0.019

DDB2 (UniProt Q92466)
inactive: [1] -0.025 | [2] -0.026 | [3] 0.034 | [4] -0.027 | [5] 0.006

DNAJC1 (UniProt Q96KC8)
inactive: [1] -0.113 | [2] -0.021 | [3] 0.039 | [4] -0.011 | [5] 0.021

CKM (UniProt P06732)
UniProt P06732, sequence (P06732 whole entry, looked up): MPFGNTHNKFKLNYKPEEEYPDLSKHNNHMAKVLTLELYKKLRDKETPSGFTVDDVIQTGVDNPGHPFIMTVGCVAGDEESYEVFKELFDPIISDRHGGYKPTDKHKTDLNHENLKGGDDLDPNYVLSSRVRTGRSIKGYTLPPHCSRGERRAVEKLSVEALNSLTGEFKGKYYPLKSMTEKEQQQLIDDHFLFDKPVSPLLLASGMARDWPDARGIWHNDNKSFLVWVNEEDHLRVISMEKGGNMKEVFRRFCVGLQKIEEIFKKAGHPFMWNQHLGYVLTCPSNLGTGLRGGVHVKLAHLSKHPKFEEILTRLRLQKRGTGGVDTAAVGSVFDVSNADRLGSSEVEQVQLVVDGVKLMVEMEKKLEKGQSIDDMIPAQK
inactive: [1] 0.008 | [2] -0.027 | [3] -0.109 | [4] -0.169 | [5] 0

COG5 isoform 2 (UniProt Q9UP83)
UniProt Q9UP83, sequence (Q9UP83 whole entry, looked up): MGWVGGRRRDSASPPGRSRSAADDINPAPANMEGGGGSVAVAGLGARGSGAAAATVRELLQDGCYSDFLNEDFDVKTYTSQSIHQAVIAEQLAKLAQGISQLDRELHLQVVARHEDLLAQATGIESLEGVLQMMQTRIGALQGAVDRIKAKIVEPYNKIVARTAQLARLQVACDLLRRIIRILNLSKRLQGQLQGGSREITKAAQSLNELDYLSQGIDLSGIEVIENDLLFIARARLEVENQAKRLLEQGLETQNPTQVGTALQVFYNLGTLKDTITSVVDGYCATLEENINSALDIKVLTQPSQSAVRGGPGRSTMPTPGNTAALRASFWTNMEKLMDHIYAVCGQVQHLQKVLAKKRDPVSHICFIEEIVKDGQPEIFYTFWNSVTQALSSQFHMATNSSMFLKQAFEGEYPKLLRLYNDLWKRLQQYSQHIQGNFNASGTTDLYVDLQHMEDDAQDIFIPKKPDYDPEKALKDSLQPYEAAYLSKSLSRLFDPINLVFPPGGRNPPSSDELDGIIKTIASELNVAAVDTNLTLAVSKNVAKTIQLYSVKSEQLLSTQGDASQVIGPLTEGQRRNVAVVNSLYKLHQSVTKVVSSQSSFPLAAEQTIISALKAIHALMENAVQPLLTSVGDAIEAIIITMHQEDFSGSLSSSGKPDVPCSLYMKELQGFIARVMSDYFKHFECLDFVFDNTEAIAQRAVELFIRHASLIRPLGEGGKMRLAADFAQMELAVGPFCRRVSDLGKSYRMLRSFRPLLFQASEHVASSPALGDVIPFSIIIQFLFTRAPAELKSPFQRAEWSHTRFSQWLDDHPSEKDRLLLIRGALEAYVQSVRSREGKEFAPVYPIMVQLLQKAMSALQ
inactive: [1] 0.034 | [2] 0.045 | [3] -0.042 | [4] -0.003 | [5] 0.033
